Measured values: PubChem BioAssay (Tox21)
Values joined by “and” are separate entries in the source; they are usually repeats but may differ in a detail not shown here. Identical values can stand only once. Records with an inconclusive call do not appear. Some structures have more than one record in an assay (separate samples or runs), and their calls can disagree. Active and inactive are the calls of the source. Unless noted, the call rests on the fitted dose curve.

Key:
[1] = Nuclear factor erythroid 2-related factor 2/antioxidant responsive element (Nrf2/ARE) small molecule agonists: qHTS cell viability counter screen in human keratinocytes (AID 1919968; active means well fitted curve in the direction sought with a large enough effect in the repeat runs; an effect the other way counts as inactive or inconclusive; further: nearly all actives have a fitted effect of over 55% in size)
Outline: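 Measured as CellTiter-Fluor fluorescence, this readout tracks cytotoxicity in the same wells as the ARE-luciferase screen. HaCaT reporter cells (1,500/well) received compounds after a 5 h pre-incubation and were exposed for 23 h.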

[2] = Nuclear factor erythroid 2-related factor 2/antioxidant responsive element (Nrf2/ARE) small molecule agonists: luciferase reporter gene qHTS assay in human keratinocytes (AID 1919969); further: nearly all actives have a fitted effect of over 35% in size
[3] = molecular target: Gonadotropin-releasing hormone receptor (Homo sapiens) (UniProt P30968); assay: Human gonadotropin-releasing hormone receptor (GnRHR) small molecule agonists, calcium flux assay in GnRHR-HEK293 cells (AID 1920063); further: nearly all actives have a fitted effect of over 35% in size
Gonadotropin-releasing hormone receptor (Homo sapiens), sequence (P30968 whole entry, looked up): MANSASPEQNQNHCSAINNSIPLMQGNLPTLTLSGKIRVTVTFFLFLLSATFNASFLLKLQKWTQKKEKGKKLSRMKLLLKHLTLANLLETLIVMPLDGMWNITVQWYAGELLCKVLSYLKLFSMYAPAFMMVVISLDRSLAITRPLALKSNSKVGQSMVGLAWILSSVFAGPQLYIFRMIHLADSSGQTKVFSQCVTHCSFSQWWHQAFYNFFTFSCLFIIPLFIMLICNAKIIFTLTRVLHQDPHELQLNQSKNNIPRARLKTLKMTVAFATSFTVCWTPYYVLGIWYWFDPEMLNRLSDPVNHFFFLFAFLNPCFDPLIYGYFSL
Outline: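 Fluorescence kinetics (480 nm excitation, 540 nm emission; 3 min, 1 s steps) report calcium mobilisation in human GnRHR-HEK293 cells in agonist mode. Dye incubation: 1 h, 37 C.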

[4] = p53 small molecule agonists, cell-based qHTS assay with human liver microsomes (AID 1963577);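 further: p53 response element beta-lactamase reporter cells with liver microsomes plus NADPH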
Outline: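 Steps: plate p53RE-bla cells, incubate 5 h at 37 C; add compound in DMSO; add microsomes (0.5 mg/mL final) and NADPH (0.5 mg/mL final); incubate 16 h at 37 C; add LiveBLAzer, 2 h RT; read fluorescence.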

[5] = p53 small molecule agonists, cell-based qHTS assay with rat liver microsomes (AID 1963578)
Outline: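 Metabolic activation is supplied by rat liver microsomes with NADPH (each 0.5 mg/mL final). p53RE-bla cells incubate with compound 16 h at 37 C; reporter activity is measured by LiveBLAzer fluorescence.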

[6] = p53 small molecule agonists, cell-based qHTS assay with human liver microsomes: qHTS cell viability counter screen (AID 1963579); further: nearly all actives have a fitted effect of over 45% in size
Outline: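 After the 460/530 nm beta-lactamase read, CellTiter-Glo was added to the same wells and luminescence measured after 30 min at room temperature, giving viability of p53RE-bla cells treated 16 h with compounds plus microsomes and NADPH.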

[7] = p53 small molecule agonists, cell-based qHTS assay with rat liver microsomes: qHTS cell viability counter screen (AID 1963580); further: nearly all actives have a fitted effect of over 45% in size
Outline: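 Viability is assessed in parallel with the p53 reporter read: HCT-116 p53RE-bla cells receive compounds plus rat microsomes and NADPH (0.5 mg/mL final apiece), incubate 16 h at 37 C, and then CellTiter-Glo luminescence is recorded.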

[8] = p53 small molecule agonists, cell-based qHTS assay: qHTS cell viability counter screen (AID 1963581); further: nearly all actives have a fitted effect of over 45% in size
Outline: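 In the same plates used for the p53 bla reporter, HCT-116 cells given compounds for 16 h at 37 C received CellTiter-Glo; luminescence was recorded 30 min later at room temperature.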

[9] = p53 small molecule agonists, cell-based qHTS assay (AID 1963582; active means well fitted activation curve with a large enough effect in the signal ratio in the repeat runs, not every such curve was filed as active; the % refers to the signal ratio)
Outline: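 Compounds are pin-transferred in DMSO onto p53RE-bla cells and incubated 16 h at 37 C. The B/G FRET beta-lactamase substrate is then applied for 2 h at RT and fluorescence recorded.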

[10] = molecular target: 5-hydroxytryptamine receptor 2A (Homo sapiens) (UniProt P28223); assay: 5-hydroxytryptamine receptor 2A (HTR2A) small molecule antagonists, cell-based qHTS assay (AID 1963586); further: nearly all actives have a fitted effect of over 45% in size; further: potency means the concentration at half of the fitted maximal effect
5-hydroxytryptamine receptor 2A (Homo sapiens), sequence (P28223 whole entry, looked up): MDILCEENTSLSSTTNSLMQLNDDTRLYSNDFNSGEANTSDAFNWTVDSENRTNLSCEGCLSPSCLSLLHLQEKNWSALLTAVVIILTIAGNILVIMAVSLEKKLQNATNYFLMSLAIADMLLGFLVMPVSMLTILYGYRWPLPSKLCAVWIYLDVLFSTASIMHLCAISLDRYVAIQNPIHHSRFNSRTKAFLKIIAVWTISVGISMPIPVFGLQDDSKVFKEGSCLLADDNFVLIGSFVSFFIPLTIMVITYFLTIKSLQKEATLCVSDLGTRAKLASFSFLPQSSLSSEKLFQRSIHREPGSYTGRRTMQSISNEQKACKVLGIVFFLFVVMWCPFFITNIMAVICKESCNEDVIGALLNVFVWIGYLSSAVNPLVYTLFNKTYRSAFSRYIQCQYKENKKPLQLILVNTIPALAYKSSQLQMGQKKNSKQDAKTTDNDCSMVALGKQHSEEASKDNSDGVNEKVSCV
Outline: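 Antagonist-mode intracellular calcium assay: DOI (4 nM) added after 5 min compound pre-incubation at room temperature to dye-loaded HTR2A-CHO cells. Fluorescence followed for 3 min, sampled every second.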

[11] = molecular target: 5-hydroxytryptamine receptor 2A (Homo sapiens) (UniProt P28223); assay: 5-hydroxytryptamine receptor 2A (HTR2A) small molecule agonists, cell-based qHTS assay (AID 1963587); further: nearly all actives have a fitted effect of over 30% in size; further: potency means the concentration at half of the fitted maximal effect
Outline: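 CHO cells stably expressing human HTR2A, plated 18 h, loaded with calcium dye 1 h at 37 C. Agonist mode: compounds added and intracellular calcium fluorescence recorded kinetically for 2 min at 1 sec intervals.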

[12] = molecular target: Muscarinic acetylcholine receptor M1 (Homo sapiens) (UniProt P11229); assay: Cholinergic receptor muscarinic 1 (CHRM1) small molecule antagonists, cell-based qHTS assay (AID 1963588); further: nearly all actives have a fitted effect of over 40% in size
Muscarinic acetylcholine receptor M1 (Homo sapiens), sequence (P11229 whole entry, looked up): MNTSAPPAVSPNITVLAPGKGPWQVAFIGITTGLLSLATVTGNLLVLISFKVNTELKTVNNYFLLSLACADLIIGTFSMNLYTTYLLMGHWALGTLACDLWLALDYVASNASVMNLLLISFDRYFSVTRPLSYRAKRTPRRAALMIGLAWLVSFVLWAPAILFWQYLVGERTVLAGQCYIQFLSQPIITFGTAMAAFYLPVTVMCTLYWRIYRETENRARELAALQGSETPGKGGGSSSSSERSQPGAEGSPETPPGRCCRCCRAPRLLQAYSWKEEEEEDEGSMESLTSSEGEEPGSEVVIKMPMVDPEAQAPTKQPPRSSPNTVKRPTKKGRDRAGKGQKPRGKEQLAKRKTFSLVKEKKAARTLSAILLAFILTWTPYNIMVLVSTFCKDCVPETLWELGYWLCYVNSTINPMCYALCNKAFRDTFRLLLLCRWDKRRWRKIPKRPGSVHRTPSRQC
Outline: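 CHRM1-CHO calcium-flux assay, antagonist mode. Cells were seeded 18 h, dye-loaded 1 h at 37 C and given compound for 5 min at RT, then acetylcholine was added at 50nM. FDSS fluorescence was read 3 min; 15 concentrations, three runs.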

[13] = molecular target: Muscarinic acetylcholine receptor M1 (Homo sapiens) (UniProt P11229); assay: Cholinergic receptor muscarinic 1 (CHRM1) small molecule agonists, cell-based qHTS assay (AID 1963589); further: nearly all actives have a fitted effect of over 35% in size
Outline: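 Each compound was tested at 15 concentrations across three independent runs on dye-loaded CHO cells stably expressing human CHRM1, reading intracellular calcium fluorescence kinetically at 1 sec intervals.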

[14] = cAMP Responsive Elements (CRE) small molecule agonists, cell-based qHTS assay (AID 1963590)
Outline: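 Cell line: CRE-bla HEK 293T; medium DMEM/10% dialyzed FBS/0.1 mM NEAA/1 mM pyruvate/25 mM HEPES; 3 h compound exposure; beta-lactamase FRET readout after 2 h substrate loading at RT.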

[15] = cAMP Responsive Elements (CRE) small molecule antagonists, cell-based qHTS assay (AID 1963591; active means well fitted inhibition curve with a large enough effect in the signal ratio in the repeat runs, not every such curve was filed as active; the % refers to the signal ratio)
Outline: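 Inhibition of NKH477-driven (0.25 uM final) CRE-beta-lactamase signal in HEK293T cells, 3 h compound exposure at 37 °C, detected by FRET substrate fluorescence.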

[16] = molecular target: Beta-2 adrenergic receptor (Homo sapiens) (UniProt P07550); assay: Adrenergic beta2 receptor (ADRB2) small molecule antagonists, cell-based qHTS assay (AID 1963592); further: series mostly up to about 92 µM; nearly all actives have a fitted effect of over 50% in size
Beta-2 adrenergic receptor (Homo sapiens), sequence (P07550 whole entry, looked up): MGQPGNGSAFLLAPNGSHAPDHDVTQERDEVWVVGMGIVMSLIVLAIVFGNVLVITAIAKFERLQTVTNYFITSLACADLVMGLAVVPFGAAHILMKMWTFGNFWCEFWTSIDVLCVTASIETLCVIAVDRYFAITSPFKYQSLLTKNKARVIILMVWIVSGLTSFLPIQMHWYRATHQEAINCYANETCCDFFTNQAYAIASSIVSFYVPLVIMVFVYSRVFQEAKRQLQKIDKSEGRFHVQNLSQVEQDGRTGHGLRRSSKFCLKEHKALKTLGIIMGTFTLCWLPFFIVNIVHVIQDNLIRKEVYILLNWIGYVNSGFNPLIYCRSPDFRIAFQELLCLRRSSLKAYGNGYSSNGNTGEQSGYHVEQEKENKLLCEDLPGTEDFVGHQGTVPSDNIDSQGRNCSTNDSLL
Outline: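 Cells (CHO, stable ADRB2 overexpression) incubated 18-20hr at 37C; compounds added from DMSO; agonist mix (1nM isoproterenol, 100uM IBMX, 25uM Ro-20-1724) added; 0.5hr RT; d2-cAMP and anti-cAMP-cryptate added; 1hr RT; 665/615 nm read.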

[17] = molecular target: Beta-2 adrenergic receptor (Homo sapiens) (UniProt P07550); assay: Adrenergic beta2 receptor (ADRB2) small molecule agonists, cell-based qHTS assay (AID 1963593);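 further: CHO cells stably overexpressing human ADRB2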
Outline: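 CHO cells stably over-expressing ADRB2 were plated overnight at 37C, then dosed with compounds plus a stimulation mix containing 100uM IBMX and 25uM Ro-20-1724 for 0.5hr at room temperature. cAMP was measured by HTRF competition, 1hr.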

[18] = molecular target: D(2) dopamine receptor (Homo sapiens) (UniProt P14416); assay: Dopamine D2 receptor (DRD2) small molecule agonists, cell-based qHTS assay (AID 1963594); further: nearly all actives have a fitted effect of over 35% in size
D(2) dopamine receptor (Homo sapiens), sequence (P14416 whole entry, looked up): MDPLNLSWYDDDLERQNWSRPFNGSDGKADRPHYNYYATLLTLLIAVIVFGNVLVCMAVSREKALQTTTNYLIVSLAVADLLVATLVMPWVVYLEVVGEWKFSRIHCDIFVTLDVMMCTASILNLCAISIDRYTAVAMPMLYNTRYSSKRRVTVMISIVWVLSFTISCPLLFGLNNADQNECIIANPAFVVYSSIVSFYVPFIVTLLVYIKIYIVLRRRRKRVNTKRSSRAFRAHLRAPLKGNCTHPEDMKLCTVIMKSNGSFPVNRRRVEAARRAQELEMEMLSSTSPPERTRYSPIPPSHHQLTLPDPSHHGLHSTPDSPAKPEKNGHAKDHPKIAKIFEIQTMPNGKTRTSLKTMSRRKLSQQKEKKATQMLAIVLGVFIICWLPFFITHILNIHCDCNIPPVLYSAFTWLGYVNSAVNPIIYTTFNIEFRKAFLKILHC
Outline: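 HEK293 cells stably expressing human DRD2, pre-treated with PDE inhibitor Ro20-1724 (0.1 mM final) and compound 10 min at room temperature, then stimulated with NKH477 (200nM […]) for 30 min. cAMP read by HTRF (665/620 nm).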

[19] = molecular target: D(2) dopamine receptor (Homo sapiens) (UniProt P14416); assay: Dopamine D2 receptor (DRD2) small molecule antagonists, cell-based qHTS assay (AID 1963595; active means well fitted inhibition curve with a large enough effect in the signal ratio in the repeat runs, with a control signal flat; the % refers to the signal ratio)
Outline: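 Antagonism was scored as restored cAMP in HEK293-DRD2 cells. These cells were stimulated with 200 nM NKH477 and 12 nM quinpirole for 30 min at room temperature, in the presence of 0.1 mM Ro20-1724.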

[20] = molecular target: KiSS-1 receptor (Homo sapiens) (UniProt Q969F8); assay: Human kisspeptin (KISS1R) small molecule agonists, calcium flux assay in KISS1R-HEK293 cells (AID 1920064; active means well fitted curve in the direction sought with a large enough effect in the repeat runs; an effect the other way counts as inactive or inconclusive)
KiSS-1 receptor (Homo sapiens), sequence (Q969F8 whole entry, looked up): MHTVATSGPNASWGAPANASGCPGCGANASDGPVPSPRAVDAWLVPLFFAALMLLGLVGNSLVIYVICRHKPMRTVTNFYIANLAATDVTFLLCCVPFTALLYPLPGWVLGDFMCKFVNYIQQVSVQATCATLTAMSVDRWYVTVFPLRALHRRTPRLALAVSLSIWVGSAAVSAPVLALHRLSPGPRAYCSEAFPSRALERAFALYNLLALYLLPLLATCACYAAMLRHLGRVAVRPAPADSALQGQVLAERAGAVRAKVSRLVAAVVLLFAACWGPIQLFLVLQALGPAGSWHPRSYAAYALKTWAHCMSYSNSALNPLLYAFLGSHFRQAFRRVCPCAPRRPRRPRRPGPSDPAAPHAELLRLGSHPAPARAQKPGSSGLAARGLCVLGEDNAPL
Outline: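 Measures KISS1R agonism through calcium-sensitive dye fluorescence in stably transfected HEK293 cells, read for 3 min after pin-tool compound delivery; 15-point titrations in triplicate.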

Measured: Potency

C=C(C)[C@@H]1CCC2=CC(=O)C[C@@H](C)[C@]2(C)C1
inactive: [1] | [2] | [3] | [4] | [5] | [6] | [7] | [8] | [9] | [10] | [11] | [12] | [13] | [14] | [15] | [16] | [17] | [18] | [19]

CNC(=O)Nc1ccc(Cl)c(Cl)c1
inactive: [1] | [2] | [3] | [4] | [5] | [6] | [7] | [8] | [9] | [10] | [11] | [12] | [13] | [14] | [15] | [16] | [17] | [18] | [19]

CCOC(=O)c1c(C)n(C)c2ccc(O)cc12
inactive: [1] | [2] | [3] | [20] | [4] | [5] | [7] | [8] | [9] | [10] | [11] | [12] | [13] | [14] | [15] | [16] | [17] | [18] | [19]

O=C[C@H](O)[C@@H](O)[C@H](O)[C@H](O)CO
inactive: [1] | [2] | [3] | [4] | [5] | [6] | [7] | [8] | [9] | [10] | [11] | [12] | [13] | [14] | [15] | [16] | [17] | [18] | [19]

O=P(O)(OCc1ccccc1)OCc1ccccc1
inactive: [1] | [2] | [3] | [20] | [4] | [6] | [7] | [11] | [12] | [13] | [14] | [15] | [16] | [18] | [19]

CCN1CCC[C@H]1CNC(=O)c1c(O)c(Cl)cc(Cl)c1OC
inactive: [1] | [2] | [3] | [4] | [5] | [6] | [7] | [8] | [9] | [11] | [12] | [13] | [14] | [15] | [16] | [18]
active: [10] 18.3 µM

N[C@H](Cc1c[nH]c2ccccc12)C(=O)O
inactive and 19 µM (active): [11]
inactive: [1] | [2] | [3] | [20] | [6] | [7] | [8] | [10] | [12] | [13] | [14] | [15] | [16] | [17] | [18] | [19]

NCCNCCO
inactive: [1] | [2] | [3] | [20] | [5] | [6] | [7] | [10] | [11] | [12] | [13] | [14] | [15] | [16] | [17] | [18] | [19]

CC/C=C/CCO
inactive: [1] | [2] | [3] | [4] | [5] | [6] | [7] | [8] | [9] | [10] | [11] | [12] | [13] | [14] | [15] | [16] | [17] | [18] | [19]

CCOC(=O)c1ccc(C)cc1
inactive: [1] | [2] | [3] | [4] | [5] | [6] | [7] | [8] | [9] | [10] | [11] | [12] | [13] | [14] | [15] | [16] | [17] | [18]

Cc1cc(O)cc(C)c1Cl
inactive: [1] | [2] | [3] | [20] | [6] | [7] | [8] | [14] | [15] | [16] | [18] | [19]

CCCC[O][Al]([O]CCCC)[O]CCCC
inactive: [1] | [2] | [3] | [20] | [5] | [6] | [7] | [8] | [9] | [10] | [12] | [14] | [15] | [16] | [18] | [19]

O=C(O)[C@@H]1[C@H]2C[C@H]3c4[nH]c5ccccc5c4CCN3C[C@@H]2CC[C@@H]1O
inactive: [1] | [2] | [3] | [4] | [5] | [6] | [7] | [8] | [9] | [10] | [11] | [12] | [13] | [14] | [15] | [16] | [18]

CCOc1c(N2CCOCC2)cnn(C)c1=O
inactive: [1] | [2] | [3] | [4] | [5] | [6] | [7] | [8] | [9] | [10] | [11] | [12] | [13] | [14] | [15] | [16] | [17] | [18] | [19]
